Reference: PubChem BioAssay AID1159580 (chemical genetic matrix, 2015)
Out of some 5,500 compounds screened, about 2,000 (36%) were called active. Another 18% or so got no clear call; they are omitted. Cut-off read from the data, not from the text of the source: active = normalized growth mostly below about 0.91 (no sharp cut-off); inconclusive = no clear call, values can overlap the other calls; inactive = mostly above about 0.92. This is one part of the list.

Test: chemical genetic growth profiling, strain panel (AID 1159580);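 note: tested at 20 µM; growth read once vehicle control cultures reached saturation at 30 °C; 1 = growth at the plate median or of vehicle wells; lower values mean less growth of the strain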
Settings: growth OD
[1] = S. cerevisiae deletion strains, locus YDL101C, strain DUN1, stronger effect = lower value
[2] = S. cerevisiae deletion strains, locus YHR030C, strain SLT2, stronger effect = lower value

Measured: normalized growth

CC12NC(=O)NC1(C)NC(=O)N2 (configuration not stated)
inactive: S. cerevisiae deletion strains, locus YAL013W, strain DEP1, stronger effect = lower value 1.04 | S. cerevisiae deletion strains, locus YBR229C, strain ROT2, stronger effect = lower value 1.01 | S. cerevisiae deletion strains, locus YCL061C, strain MRC1, stronger effect = lower value 1 | [1] 1.01 | S. cerevisiae deletion strains, locus YDL134C, strain PPH21, stronger effect = lower value 1.02 | S. cerevisiae deletion strains, locus YDR150W, strain NUM1, stronger effect = lower value 0.997 | S. cerevisiae deletion strains, locus YEL061C, strain CIN8, stronger effect = lower value 1.03 | S. cerevisiae deletion strains, locus YGR078C, strain PAC10, stronger effect = lower value 1.02 | S. cerevisiae deletion strains, locus YGR229C, strain SMI1, stronger effect = lower value 1.01 | [2] 1.07 | S. cerevisiae deletion strains, locus YHR087W, strain rtc3, stronger effect = lower value 1.01 | S. cerevisiae deletion strains, locus YJR043C, strain POL32, stronger effect = lower value 1.01 | S. cerevisiae deletion strains, locus YJR075W, strain HOC1, stronger effect = lower value 1.02 | S. cerevisiae deletion strains, locus YKL190W, strain CNB1, stronger effect = lower value 1.03 | S. cerevisiae deletion strains, locus YLR039C, strain RIC1, stronger effect = lower value 1.06 | S. cerevisiae deletion strains, locus YLR058C, strain SHM2 (second series), stronger effect = lower value 1.02 | S. cerevisiae deletion strains, locus YLR085C, strain ARP6, stronger effect = lower value 1.05 | S. cerevisiae deletion strains, locus YLR262C, strain YPT6, stronger effect = lower value 1.04 | S. cerevisiae deletion strains, locus YML094W, strain GIM5, stronger effect = lower value 1.04 | S. cerevisiae deletion strains, locus YMR219W, strain ESC1, stronger effect = lower value 1.01 | S. cerevisiae deletion strains, locus YMR263W, strain SAP30, stronger effect = lower value 1.01 | S. cerevisiae deletion strains, locus YMR307W, strain GAS1, stronger effect = lower value 1.11 | S. cerevisiae deletion strains, locus YNL153C, strain GIM3, stronger effect = lower value 1 | S. cerevisiae deletion strains, locus YNL298W, strain CLA4 (second series), stronger effect = lower value 1.05 | S. cerevisiae deletion strains, locus YNL322C, strain KRE1, stronger effect = lower value 1.01 | S. cerevisiae deletion strains, locus YNR030W, strain Alg12, stronger effect = lower value 1.02 | S. cerevisiae deletion strains, locus YOL006C, strain TOP1, stronger effect = lower value 1.09 | S. cerevisiae deletion strains, locus YPL055C, strain LGE1, stronger effect = lower value 1.04 | S. cerevisiae deletion strains, locus YPL241C, strain CIN2, stronger effect = lower value 1.05 | S. cerevisiae deletion strains, locus YPR135W, strain CTF4, stronger effect = lower value 1.02 | S. cerevisiae strains, strain wild type, stronger effect = lower value 1.01

ClC1=C(C=Nc2ccc(Cl)cc2)CSc2ccc(Cl)cc21
active: [2] 0.74 | S. cerevisiae deletion strains, locus YLR113W, strain HOG1, stronger effect = lower value 0.808 | S. cerevisiae deletion strains, locus YPL256C, strain CLN2, stronger effect = lower value 0.843
inactive: S. cerevisiae deletion strains, locus YAR019C, strain CDC15, stronger effect = lower value 0.941 | S. cerevisiae deletion strains, locus YBL105C, strain PKC1, stronger effect = lower value 0.926 | S. cerevisiae deletion strains, locus YBR135W, strain CKS1, stronger effect = lower value 0.939 | S. cerevisiae deletion strains, locus YBR136W, strain MEC1, stronger effect = lower value 0.926 | S. cerevisiae deletion strains, locus YBR160W, strain CDC28, stronger effect = lower value 0.937 | S. cerevisiae deletion strains, locus YDL017W, strain CDC7, stronger effect = lower value 0.933 | S. cerevisiae deletion strains, locus YDL028C, strain MPS1, stronger effect = lower value 0.912 | [1] 0.945 | S. cerevisiae deletion strains, locus YDL108W, strain KIN28, stronger effect = lower value 0.923 | S. cerevisiae deletion strains, locus YDL132W, strain cdc53, stronger effect = lower value 0.936 | S. cerevisiae deletion strains, locus YDL214C, strain PRR2, stronger effect = lower value 0.896 | S. cerevisiae deletion strains, locus YDR052C, strain DBF4, stronger effect = lower value 0.943 | S. cerevisiae deletion strains, locus YDR054C, strain cdc34, stronger effect = lower value 0.919 | S. cerevisiae deletion strains, locus YDR226W, strain ADK1, stronger effect = lower value 0.914 | S. cerevisiae deletion strains, locus YDR477W, strain SNF1, stronger effect = lower value 0.879 | S. cerevisiae deletion strains, locus YER123W, strain YCK3, stronger effect = lower value 0.83 | S. cerevisiae deletion strains, locus YER133W, strain GLC7, stronger effect = lower value 0.891 | S. cerevisiae deletion strains, locus YFL009W, strain cdc4, stronger effect = lower value 0.924 | S. cerevisiae deletion strains, locus YFL029C, strain CAK1, stronger effect = lower value 0.928 | S. cerevisiae deletion strains, locus YFR003C, strain YPI1, stronger effect = lower value 0.94 | S. cerevisiae deletion strains, locus YFR019W, strain FAB1, stronger effect = lower value 0.909 | S. cerevisiae deletion strains, locus YFR028C, strain CDC14, stronger effect = lower value 0.935 | S. cerevisiae deletion strains, locus YGR040W, strain KSS1, stronger effect = lower value 0.866 | S. cerevisiae deletion strains, locus YGR052W, strain FMP48, stronger effect = lower value 0.905 | S. cerevisiae deletion strains, locus YGR092W, strain DBF2, stronger effect = lower value 0.796 | S. cerevisiae deletion strains, locus YHR079C, strain IRE1, stronger effect = lower value 0.862 | S. cerevisiae deletion strains, locus YHR082C, strain KSP1, stronger effect = lower value 0.816 | S. cerevisiae deletion strains, locus YHR205W, strain SCH9, stronger effect = lower value 0.812 | S. cerevisiae deletion strains, locus YIL147C, strain SLN1, stronger effect = lower value 0.926 | S. cerevisiae deletion strains, locus YJL095W, strain BCK1, stronger effect = lower value 0.881 | S. cerevisiae deletion strains, locus YJL128C, strain PBS2, stronger effect = lower value 0.903 | S. cerevisiae deletion strains, locus YJL157C, strain FAR1, stronger effect = lower value 0.886 | S. cerevisiae deletion strains, locus YJR016C, strain ILV3, stronger effect = lower value 0.936 | S. cerevisiae deletion strains, locus YJR066W, strain TOR1 (second series), stronger effect = lower value 0.91 | S. cerevisiae deletion strains, locus YJR066W, strain TOR1, stronger effect = lower value 0.815 | S. cerevisiae deletion strains, locus YKL048C, strain ELM1, stronger effect = lower value 0.941 | S. cerevisiae deletion strains, locus YKL067W, strain YNK1, stronger effect = lower value 0.902 | S. cerevisiae deletion strains, locus YKL101W, strain HSL1, stronger effect = lower value 0.893 | S. cerevisiae deletion strains, locus YKL193C, strain SDS22, stronger effect = lower value 0.932 | S. cerevisiae deletion strains, locus YKL203C, strain TOR2, stronger effect = lower value 0.884 | S. cerevisiae deletion strains, locus YLR133W, strain CKI1, stronger effect = lower value 0.869 | S. cerevisiae deletion strains, locus YLR403W, strain SFP1, stronger effect = lower value 0.836 | S. cerevisiae deletion strains, locus YML070W, strain DAK1, stronger effect = lower value 0.89 | S. cerevisiae deletion strains, locus YMR001C, strain CDC5, stronger effect = lower value 0.927 | S. cerevisiae deletion strains, locus YMR205C, strain PFK2 (second series), stronger effect = lower value 0.904 | S. cerevisiae deletion strains, locus YMR277W, strain FCP1, stronger effect = lower value 0.933 | S. cerevisiae deletion strains, locus YNL006W, strain LST8, stronger effect = lower value 0.928 | S. cerevisiae deletion strains, locus YNL020C, strain ARK1, stronger effect = lower value 0.883 | S. cerevisiae deletion strains, locus YNL161W, strain CBK1, stronger effect = lower value 0.929 | S. cerevisiae deletion strains, locus YNL183C, strain NPR1, stronger effect = lower value 0.841 | S. cerevisiae deletion strains, locus YNL207W, strain RIO2, stronger effect = lower value 0.926 | S. cerevisiae deletion strains, locus YNL222W, strain SSU72, stronger effect = lower value 0.947 | S. cerevisiae deletion strains, locus YNL307C, strain MCK1 (second series), stronger effect = lower value 0.861 | S. cerevisiae deletion strains, locus YOL078W, strain AVO1, stronger effect = lower value 0.937 | S. cerevisiae deletion strains, locus YOL136C, strain PFK27, stronger effect = lower value 0.886 | S. cerevisiae deletion strains, locus YOR061W, strain CKA2, stronger effect = lower value 0.843 | S. cerevisiae deletion strains, locus YOR119C, strain RIO1, stronger effect = lower value 0.848 | S. cerevisiae deletion strains, locus YOR231W, strain MKK1, stronger effect = lower value 0.924 | S. cerevisiae deletion strains, locus YOR329C, strain SCD5, stronger effect = lower value 0.93 | S. cerevisiae deletion strains, locus YPL031C, strain PHO85, stronger effect = lower value 0.87 | S. cerevisiae deletion strains, locus YPL153C, strain RAD53, stronger effect = lower value 0.904 | S. cerevisiae deletion strains, locus YPL204W, strain HRR25, stronger effect = lower value 0.893 | S. cerevisiae deletion strains, locus YPL209C, strain IPL1, stronger effect = lower value 0.932 | S. cerevisiae deletion strains, locus YPR025C, strain CCL1, stronger effect = lower value 0.935 | S. cerevisiae deletion strains, locus YPR106W, strain ISR1, stronger effect = lower value 0.922 | S. cerevisiae deletion strains, locus YPR111W, strain DBF20, stronger effect = lower value 0.923 | S. cerevisiae deletion strains, strain NNK1, stronger effect = lower value 0.923 | S. cerevisiae deletion strains, strain TSCII, stronger effect = lower value 0.93
